Source: ChEMBL document CHEMBL4513216, “Probing the Open Global Health Chemical Diversity Library for Multistage-Active Starting Points for Next-Generation Antimalarials” (ACS Infect Dis, 2020)
In all, about 69,000 compounds went through this assay and about 8,600 (12%) showed an effect of 50% or more. The sample as a whole holds a higher share of strong results than the screen did.

System: Plasmodium berghei
Assay: Screen against P. berghei liver stage (PbLuc), transformed with Luciferase, at 10uM
Assay type: functional, HepG2
Settings: tested at 10 uM

First: Cc1oc(C(=O)Nc2cccc(Cl)c2C)cc1S(N)(=O)=O
Second: Cc1cccc(C)c1NC(=O)c1cc(S(N)(=O)=O)c(C)o1
The INHIBITION of the first is lower: -74.6% for the first, 52.7% for the second.

Compared with Cc1oc(C(=O)Nc2ccccc2F)cc1S(N)(=O)=O, Cc1ccn(CC(=O)NCCCOc2ccccc2F)c(=O)c1 is lower in INHIBITION: 17.5% for the first, 10.9% for the second.

Compared with Cc1nccc(CNC(=O)Nc2cc(C(F)(F)F)c[nH]c2=O)n1, Cc1nc(CNC(=O)c2cc(COc3cccc(F)c3)[nH]n2)n[nH]1 is higher in INHIBITION: 8.38% for the first, 10.1% for the second.

Going from CS(=O)(=O)NC(=O)c1ccn(-c2ccc(Cl)c(Cl)c2)n1 to COC(=O)CNC(=O)c1ccn(-c2ccc(Cl)c(Cl)c2)n1, the INHIBITION rises from -43.9% to 51.6%.

Going from CNC(=O)COC(=O)c1ccn(-c2ccc(Cl)c(Cl)c2)n1 to COc1ccc(-n2ccc(C(=O)N(CCN(C)C)C(C)C)n2)cc1, the INHIBITION falls from 35.7% to 18.2%.

Compared with O=C(C1CCCOC1)N1CCN(CC(F)(F)F)c2ccccc21 (centres undefined), OC1(CNCCCN2CCCc3ccccc32)CNCCOC1 (centres undefined) is higher in INHIBITION: 11.3% for the first, 45.9% for the second.

Going from O=C1N(Cc2cccc(F)c2)CCC12CCN(c1ccccn1)CC2 to O=C1CCC2(CCN(Cc3ccc(F)cc3)CC2)N1Cc1ccccc1, the INHIBITION rises from -15.9% to 46.6%.

First: O=C(COC[C@@]12CCC[C@@H]1CN(C1CCC1)C2)N1CCCC1
Second: O=C(COC[C@@]12CCC[C@@H]1CN(C1CCCC1)C2)N1CCCC1
The INHIBITION of the first is lower: 27.6% for the first, 34.9% for the second.

First: C1CC(N2C[C@@H]3COC[C@]3(COCC3CCOCC3)C2)C1
Second: O=C(COC[C@]12COC[C@H]1CN(C1CCC1)C2)N1CCCC1
The INHIBITION of the first is lower: 55.7% for the first, 60.2% for the second.

Compared with CN(C)C(=O)COC[C@@]12CCC[C@@H]1CN(C1CCC1)C2, CN(C)C(=O)COC[C@@]12CCC[C@@H]1CN(C1CCCC1)C2 is lower in INHIBITION: 12.7% for the first, -25.7% for the second.

First: c1ccc(OC[C@]23COC[C@H]2CN(C2CCOCC2)C3)nc1
Second: c1cncc(OC[C@]23COC[C@H]2CN(C2CCC2)C3)c1
The INHIBITION of the first is lower: -4.32% for the first, 20.6% for the second.

First: CN(C)C(=O)COC[C@]12COC[C@H]1CN(C1CCCC1)C2
Second: CN(C)C(=O)N1Cc2nnn(CC3CC3)c2C(COCC2CC2)C1 (centres undefined)
The INHIBITION of the first is higher: 56.6% for the first, -0.284% for the second.

First: Nc1ncnc2nc(C3CCCCN3)ccc12 (centres undefined)
Second: Cc1nn(C)c2nc(N3CCCCC3c3ccc(F)cc3)sc12 (centres undefined)
The INHIBITION of the first is higher: 26.45% for the first, -11.6% for the second.

Going from O=C(c1cc(F)ccc1O)N1CCN(C2CCSC2)CC1 (centres undefined) to CCc1nc(C2CCCN(C(=O)c3ccccc3O)C2)no1 (centres undefined), the INHIBITION rises from -75.7% to 37.9%.

First: CN(CCNc1cc(N2CCCC2CO)ncn1)Cc1ccccc1 (centres undefined)
Second: O=C(CCOc1ccccc1F)NC1CCCN(c2ccccn2)C1 (centres undefined)
The INHIBITION of the first is lower: -21.2% for the first, -3.71% for the second.

Compared with CCC(CC)CN1CCN(CC(=O)Nc2ccc3nsnc3c2)CC1, CC(C)CCN1CCN(CC(=O)Nc2ccc3nsnc3c2)CC1 is higher in INHIBITION: 8.99% for the first, 58.3% for the second.

Compared with Cc1ccc(CN2CCN(CC(=O)Nc3ccc4nsnc4c3)CC2)o1, CCn1cc(CN2CCN(CC(O)c3ccc(C)cc3C)CC2)c(C)n1 (centres undefined) is lower in INHIBITION: 46.1% for the first, 28% for the second.

Going from CN(C)Cc1cnc2n1CCN(C(=O)NC1CCCC1)CC2 to CN(CC(F)(F)F)C(=O)CNC(=O)N1CCC(N2CCCC2)C1 (centres undefined), the INHIBITION falls from 43.8% to 30.9%.

Compared with CC(=O)c1cccc(NC(=O)c2cnc(N3CCN(C)CC3)nc2C)c1, Cc1nc(O)cc(CCNC(=O)c2ccccc2N2CCCC2)n1 is higher in INHIBITION: 7.83% for the first, 18.5% for the second.

Going from CCc1nc(C2CCCN(c3ncccn3)C2)no1 (centres undefined) to CCc1nc(C2CCCN(c3ncc(Br)cn3)C2)no1 (centres undefined), the INHIBITION rises from -113% to 31.7%.

Compared with CCc1nc(C2CCCN(C(=O)CN(C)S(C)(=O)=O)C2)no1 (centres undefined), CC(C)c1nc(C2CCCN(C(=O)CN(C)S(C)(=O)=O)C2)no1 (centres undefined) is lower in INHIBITION: 51.3% for the first, -1.35% for the second.

Going from CCc1nc(C2CCCN(C(=O)c3ccccc3F)C2)no1 (centres undefined) to CCc1nc(C2CCCN(C(=O)c3ccccc3Cl)C2)no1 (centres undefined), the INHIBITION falls from 60.5% to 42%.

Going from CCc1nc(C2CCCN(C(=O)CC3CCOCC3)C2)no1 (centres undefined) to CCc1cc(N2CCCC(c3noc(CC)n3)C2)ncn1 (centres undefined), the INHIBITION rises from -2.19% to 58.5%.

Compared with Cc1ccsc1CNCCCOc1ccccn1, Cc1ccc(-c2nc(CCNCc3ccncc3)co2)cc1 is higher in INHIBITION: -19.1% for the first, 49.6% for the second.

Going from CC(=O)c1nn(-c2ccccc2)c(C)c1C(C)=O to CCC(CC)C(=O)NCCc1ccn(-c2ccccc2)n1, the INHIBITION rises from 10.6% to 15.6%.

First: Cc1ccc(-c2nc(CN3CCCC(Cn4cncn4)C3)no2)cc1 (centres undefined)
Second: Cc1ccc(CN2C[C@H]3CN(Cc4ccccc4Cl)CCN3C2=O)cc1
The INHIBITION of the first is higher: -28.3% for the first, -45.5% for the second.

Going from CCN1CC2(CC1=O)CN(Cc1cccs1)CCN(C(=O)C(C)C)C2 (centres undefined) to CCN1CC2(CC1=O)CN(Cc1ccsc1)CCN(C(=O)C(C)C)C2 (centres undefined), the INHIBITION rises from -9.76% to 20.9%.

First: CCN1CC2(CC1=O)CN(C(=O)c1ccsc1)CCN(C(=O)N(C)C)C2 (centres undefined)
Second: CCN1CC2(CC1=O)CN(C(=O)c1ccoc1)CCN(C(=O)N(C)C)C2 (centres undefined)
The INHIBITION of the first is higher: 56.1% for the first, 20.9% for the second.

Compared with CCN1CC2(CC1=O)CN(C(=O)c1ccco1)CCN(C(=O)N(C)C)C2 (centres undefined), CCN1CC2(CC1=O)CN(C(=O)c1cccs1)CCN(C(=O)N(C)C)C2 (centres undefined) is higher in INHIBITION: 5.14% for the first, 71% for the second.

First: CN(CCOc1ccc(C#N)cc1)CC1CC1
Second: COCC1CN(Cc2ccncc2)Cc2nnn(CC3CC3)c21 (centres undefined)
The INHIBITION of the first is lower: -24.7% for the first, 45.1% for the second.

Compared with CCCC12CN3CC(CCC)(CN(C1)C3c1[nH]c(=O)[nH]c(=O)c1C)C2=O (centres undefined), CCN(CC)CC(=O)N1CCCCC1c1nc(C)cs1 (centres undefined) is lower in INHIBITION: 17.1% for the first, -67.3% for the second.

First: CCO[C@@H]1CCN(c2ccc(C)nn2)[C@@H]1Cc1cnn(C)c1
Second: Cc1ccc(N2CCCN(C(=O)CC3C=CCC3)CC2)nn1 (centres undefined)
The INHIBITION of the first is higher: 24.8% for the first, -0.113% for the second.

Going from CC(C)(C)n1ncc2c(=O)n(CC(=O)NCc3ccccc3Cl)cnc21 to CC(C)(C)n1ncc2c(=O)n(CC(=O)NCc3ccccc3)cnc21, the INHIBITION rises from 71.4% to 84.3%.

First: CC(C)(C)n1ncc2c(=O)n(CC(=O)NCCc3ccccc3)cnc21
Second: CC(C)(C)n1ncc2c(=O)n(CC(=O)NCc3ccco3)cnc21
The INHIBITION of the first is higher: -25.4% for the first, -28.5% for the second.

Compared with CCCNC(=O)Cn1nc(C(C)C)c2cnn(C(C)(C)C)c2c1=O, NC(=O)Cn1c(CO)cnc1SCC(=O)NCc1ccccc1Cl is lower in INHIBITION: -7.35% for the first, -20.8% for the second.

Going from Cc1ccncc1-n1cc(CCO)cn1 to Cc1nc(CSCCC(=O)NCc2ccncc2)cs1, the INHIBITION falls from 0.546% to -4.94%.

Going from O=C(CC1CCCCC1)NC1CCCc2nc(N3CCOCC3)ncc21 (centres undefined) to C1CCC(CN2Cc3nnn(CC4CC4)c3C(COCC3CC3)C2)C1 (centres undefined), the INHIBITION rises from 25.6% to 63.3%.

First: Cc1cc(NC(C)c2nnn[nH]2)n2nc(C)c(C)c2n1 (centres undefined)
Second: Cc1nn(C)c2nc(N3CCNC(=O)C3C(C)C)sc12 (centres undefined)
The INHIBITION of the first is higher: 5.91% for the first, -47.5% for the second.

Compared with C1CC(N2Cc3nnn(CC4CC4)c3C(COCC3CC3)C2)C1 (centres undefined), CCOCC1CN(CC2CCC2)Cc2nnn(CC3CC3)c21 (centres undefined) is lower in INHIBITION: 67.3% for the first, 44.4% for the second.

Compared with c1cc(CN2Cc3nnn(CC4CC4)c3C(COCC3CC3)C2)co1 (centres undefined), CC(C)c1cc(CN2CCC(N)CC2)no1 is higher in INHIBITION: 29.6% for the first, 76.8% for the second.

Compared with O=C1CCOC[C@]2(CN(Cc3ccccc3)C[C@H]2c2cccc(F)c2)N1, Cc1ccc(CN2CCN(C(=O)c3ccccc3O)C(C)C2=O)cc1 (centres undefined) is higher in INHIBITION: -38.8% for the first, 37.6% for the second.

Going from COc1ccc2c(c1)OCC(C(=O)NCc1nc3c(s1)CCCC3)C2 (centres undefined) to COc1ccc(-c2cc(CN)nc3ccnn23)cc1, the INHIBITION rises from -23.3% to 35.2%.

Going from CC(c1ccccc1)N(C)C(=O)CNCCn1cccn1 (centres undefined) to Cn1nccc1C(=O)NCCN1CCC(O)(c2ccc(F)cc2)CC1, the INHIBITION falls from 31.1% to 14.65%.

Going from Cc1nn(C)c2nc(N3CCCC3c3nccs3)sc12 (centres undefined) to Cc1nn(C)c2nc(N3CCCCC3c3nccs3)sc12 (centres undefined), the INHIBITION falls from 49.9% to 28.7%.

First: Cc1ccc(CN2CCN(c3nc4c(s3)c(C)nn4C)C(C)C2=O)cc1 (centres undefined)
Second: COC(=O)CN1CCN(c2nc3c(s2)c(C)nn3C)C(C)C1=O (centres undefined)
The INHIBITION of the first is higher: 78% for the first, 52.9% for the second.

Going from Cc1nn(C)c2nc(N3CCNC(=O)C3Cc3ccccc3)sc12 (centres undefined) to COC(=O)CC1C(=O)NCCN1c1nc2c(s1)c(C)nn2C (centres undefined), the INHIBITION rises from 32.3% to 51.1%.

First: Cc1ccc(CN2CCN(C(=O)c3ccc(CO)cc3)C(C)C2=O)cc1 (centres undefined)
Second: CNc1ncccc1C(=O)N1CCN(Cc2ccc(C)cc2)C(=O)C1C (centres undefined)
The INHIBITION of the first is higher: 60.3% for the first, -11.5% for the second.

Going from Cc1occc1C(=O)N1CCCN(Cc2nccn2C)CC1 to C[C@@H]1CN(C(=O)c2ccc[nH]2)C[C@]12CCN(CCN1CCCC1)C2=O, the INHIBITION rises from 23.7% to 48.4%.

Going from CCCS(=O)(=O)N1C[C@@H]2C[C@H](C(=O)N3CCN(C)CC3)[C@H](C1)O2 to Cc1cccc(CNC(=O)CC2CCN(S(C)(=O)=O)CC2)n1, the INHIBITION falls from 21.1% to -20.6%.

Going from CC(C)C[C@@H](C(N)=O)n1cc(-c2cncnc2)nn1 to CC(C)c1cc(CSCCC(=O)O)no1, the INHIBITION falls from 12.8% to -46.4%.

Going from Cc1nc(C2CCCN2Cc2nccn2CC(F)(F)F)no1 (centres undefined) to CC(C)c1cc(CN2CCC(CC(=O)O)CC2)no1, the INHIBITION rises from 21.6% to 53%.

First: CN1C(=O)COc2ccc(C(=O)Cn3cnc4ccsc4c3=O)cc21
Second: COCCN1CC[C@]2(CN(C(=O)c3cccs3)C[C@H]2C)C1=O
The INHIBITION of the first is higher: 47.9% for the first, 22.4% for the second.

Compared with COCCN(C)C1COC2(CCN(Cc3ccccn3)CC2)C1 (centres undefined), COCCN1CC[C@]2(CN(C(=O)c3ccc[nH]3)C[C@H]2C)C1=O is higher in INHIBITION: 25.2% for the first, 61.3% for the second.

Going from CC(C)c1cc(COCCCC(=O)O)no1 to CC(C)c1cc(CN2CCNCC2)no1, the INHIBITION falls from 38.2% to 30.8%.

Work on CC(C)c1cc(CN2CCC(N)CC2)on1 yielded an INHIBITION of 41.2%.
